The panel holds about 83,000 compounds, 20% with a hit somewhere; the sample as a whole holds those more often.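 Percent growth is the endpoint: 0 to 100 indicates growth inhibition (40 means 60% inhibition), 0 means no net growth, and negative values indicate cell death.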 Values without a mark were called inactive. Activity calls are given as the source filed them. How the source made its calls: active means growth percent below 10; inactive means the rest.
Key:
Assay in all cases: NCI-60 one-dose screen, 48 h (100 = growth as untreated, 0 = no growth, -100 = all killed)
Details in all cases: 10 µM unless noted
[1] = test system: SR leukemia
[2] = test system: RPMI-8226 leukemia
[3] = test system: OVCAR-8 ovarian
[4] = test system: OVCAR-5 ovarian
[5] = test system: OVCAR-4 ovarian
[6] = test system: SK-OV-3 ovarian
[7] = test system: IGROV1 ovarian
[8] = test system: OVCAR-3 ovarian
[9] = test system: HS 578T breast
[10] = test system: T-47D breast
[11] = test system: BT-549 breast
[12] = test system: MDA-MB-435 melanoma
[13] = test system: SW-620 colon
[14] = test system: MCF7 breast
[15] = test system: HCT-116 colon
[16] = test system: HCC-2998 colon
[17] = test system: KM12 colon
[18] = test system: NCI/ADR-RES ovarian

## O=c1[nH]c(-c2ccc(Cl)cc2)cn1-c1ccc(-n2cc(-c3ccc(Cl)cc3)[nH]c2=O)cc1
[1]
  growth: 98%
[2]
  growth: 123%
[3]
  growth: 92%
[4]
  growth: 104%
[5]
  growth: 98.5%
[6]
  growth: 97.5%
[7]
  growth: 102%
[8]
  growth: 109%
[9]
  growth: 102%
[10]
  growth: 89.1%
[11]
  growth: 110%
[12]
  growth: 98.8%
[13]
  growth: 102%
[14]
  growth: 99.8%
[15]
  growth: 101%
[16]
  growth: 106%
[17]
  growth: 106%

## COc1ccc(C2=NN(C(=O)c3cc(OC)c(OC)c(OC)c3)C(c3ccc(N(C)C)cc3)C2)cc1 (centres undefined)
[1]
  growth: 15.3%
[2]
  growth: -27.9% (active)
[3]
  growth: 29.3%
[4]
  growth: 64.7%
[5]
  growth: 35.2%
[6]
  growth: 35.4%
[7]
  growth: -8.59% (active)
[8]
  growth: 5.03% (active)
[9]
  growth: 13.6%
[18]
  growth: -5.85% (active)
[10]
  growth: 56.8%
[12]
  growth: -30.4% (active)
[13]
  growth: 28.3%
[14]
  growth: 15%
[15]
  growth: 11.8%
[17]
  growth: 23.3%

## CCOC(=O)c1c(C)c2c(n1C)CSc1cc(S(=O)(=O)c3ccccc3)c(=O)[nH]c1-2
[1]
  growth: 45% [100 µM]
[2]
  growth: 28.9% [100 µM]
[3]
  growth: 34.4% [100 µM]
[4]
  growth: 62.4% [100 µM]
[5]
  growth: 26.4% [100 µM]
[6]
  growth: 26.8% [100 µM]
[7]
  growth: 30.6% [100 µM]
[8]
  growth: 18.5% [100 µM]
[9]
  growth: 53.6% [100 µM]
[10]
  growth: 12.3% [100 µM]
[11]
  growth: 3.95% [100 µM] (active)
[12]
  growth: 19.3% [100 µM]
[13]
  growth: 35.9% [100 µM]
[14]
  growth: 13.8% [100 µM]
[15]
  growth: 11% [100 µM]
[16]
  growth: 20.3% [100 µM]
[17]
  growth: 16.5% [100 µM]

## C=CC1(C)C(O[Si](C)(C)C(C)(C)C)CC2C3OC(=O)NC31c1cccc3c1[C@H](C(=O)N3C)C2(C)C (some centres undefined)
[1]
  growth: 24.4%
[2]
  growth: 7.41% (active)
[3]
  growth: 55.1%
[4]
  growth: 75.8%
[5]
  growth: 55.1%
[6]
  growth: 86.6%
[7]
  growth: 80.9%
[8]
  growth: 52.7%
[9]
  growth: 79.2%
[10]
  growth: 23.8%
[11]
  growth: 53.8%
[12]
  growth: 56.2%
[13]
  growth: 64.6%
[14]
  growth: 27.7%
[15]
  growth: 38.6%
[16]
  growth: 69.1%
[17]
  growth: 50.5%

## O=C1/C(=C/c2ccc(Br)cc2)COc2ccc(O)c(O)c21
[1]
  growth: 6.26% (active)
[2]
  growth: -33.5% (active)
[3]
  growth: 6.31% (active)
[4]
  growth: -59.8% (active)
[5]
  growth: 15.6%
[6]
  growth: 58.8%
[7]
  growth: -45.7% (active)
[8]
  growth: -91.5% (active)
[9]
  growth: 11.9%
[10]
  growth: -16.3% (active)
[11]
  growth: 3.5% (active)
[12]
  growth: -24.4% (active)
[13]
  growth: -35.9% (active)
[14]
  growth: 4.13% (active)
[15]
  growth: -15.9% (active)
[16]
  growth: -66.3% (active)
[17]
  growth: -68% (active)

## O=C1/C(=C/c2ccc(C(F)(F)F)cc2)COc2ccc(O)c(O)c21
[1]
  growth: 3.77% (active)
[2]
  growth: -13.8% (active)
[3]
  growth: 9.3% (active)
[4]
  growth: -34.1% (active)
[5]
  growth: 24.8%
[6]
  growth: 81.6%
[7]
  growth: -49.6% (active)
[8]
  growth: -84.6% (active)
[9]
  growth: 10.4%
[18]
  growth: -11.6% (active)
[10]
  growth: -36.8% (active)
[12]
  growth: -5.38% (active)
[13]
  growth: -46% (active)
[14]
  growth: 4.91% (active)
[15]
  growth: -35.5% (active)
[16]
  growth: -39.2% (active)
[17]
  growth: -31.3% (active)

## CCN(CC)c1ccc(/C=N\NC(=O)c2cccc(Nc3ccnc(C(F)(F)F)c3)c2)c(O)c1
[1]
  growth: 131%
[2]
  growth: 6.52% (active)
[3]
  growth: 37.3%
[4]
  growth: 48.6%
[5]
  growth: 18.8%
[6]
  growth: 19.5%
[7]
  growth: 79.9%
[8]
  growth: 30.9%
[9]
  growth: 57.8%
[18]
  growth: 29.4%
[10]
  growth: 15.1%
[12]
  growth: 15.4%
[13]
  growth: 35.4%
[14]
  growth: 16.1%
[15]
  growth: 26.5%
[16]
  growth: 60.1%
[17]
  growth: 23%

## COc1cc(C(=O)/C=C/c2c(-c3cccs3)nc3ccccn23)cc(OC)c1OC
[1]
  growth: 13.8%
[2]
  growth: -9.49% (active)
[3]
  growth: 9.84% (active)
[4]
  growth: 18.4%
[5]
  growth: 13.1%
[6]
  growth: 3.6% (active)
[7]
  growth: 13.1%
[8]
  growth: -36.5% (active)
[9]
  growth: -1.24% (active)
[10]
  growth: 18.2%
[11]
  growth: -16.9% (active)
[12]
  growth: 11%
[13]
  growth: 4.78% (active)
[14]
  growth: 7.96% (active)
[15]
  growth: -5.59% (active)
[16]
  growth: 17.1%
[17]
  growth: -25.6% (active)

## O=C(/C=C/c1ccc(Br)cc1)c1ccc(-n2cc(CN3CCN(c4cc5c(cc4F)c(=O)c(C(=O)O)cn5C4CC4)CC3)nn2)cc1
[1]
  growth: 16.6%
[2]
  growth: 34.2%
[3]
  growth: 79%
[4]
  growth: 99.5%
[5]
  growth: 91.4%
[6]
  growth: 78.4%
[7]
  growth: 74.2%
[8]
  growth: 95.9%
[9]
  growth: 83.6%
[10]
  growth: 80%
[11]
  growth: 81.3%
[12]
  growth: 86.6%
[13]
  growth: 95.5%
[14]
  growth: 64.8%
[15]
  growth: 7.82% (active)
[16]
  growth: 98.5%
[17]
  growth: 88.8%

## CNCc1cccc2c1OCCOCCN(C)C(=O)CN(C)S(=O)(=O)c1ccc(cc1)-c1cnc(N)c(n1)C(=O)N2
[1]
  growth: -16.9% (active)
[2]
  growth: 88.8%
[3]
  growth: 2.03% (active)
[4]
  growth: 33.8%
[5]
  growth: 42.4%
[6]
  growth: 8.28% (active)
[7]
  growth: 51.4%
[8]
  growth: -25.3% (active)
[9]
  growth: 63.3%
[10]
  growth: -9.54% (active)
[11]
  growth: 92.4%
[12]
  growth: -91.8% (active)
[13]
  growth: -4.13% (active)
[14]
  growth: 11.6%
[15]
  growth: -69% (active)
[16]
  growth: 28%
[17]
  growth: 9.24% (active)

## CN1CCN(Cc2ccc(NC(=O)c3cncc(C#Cc4cnn5ccccc45)c3)cc2C(F)(F)F)CC1
[1]
  growth: -21.2% (active)
[2]
  growth: -17.5% (active)
[3]
  growth: 9.77% (active)
[4]
  growth: 4.3% (active)
[5]
  growth: -2.15% (active)
[6]
  growth: 15.5%
[7]
  growth: 3.17% (active)
[8]
  growth: 0.315% (active)
[9]
  growth: -15.4% (active)
[10]
  growth: 35.5%
[11]
  growth: 41%
[12]
  growth: 6.02% (active)
[13]
  growth: -14.3% (active)
[14]
  growth: 0.711% (active)
[16]
  growth: -19.1% (active)
[17]
  growth: 0.221% (active)

## COc1cc(-c2nc(SCCC(C)C)nc(N3CCOCC3)c2C#N)cc(OC)c1OC
[1]
  growth: -10.1% (active)
[2]
  growth: 90.3%
[3]
  growth: 43.1%
[4]
  growth: 102%
[5]
  growth: -25.2% (active)
[6]
  growth: 88.6%
[7]
  growth: 79.6%
[8]
  growth: -33.3% (active)
[9]
  growth: 76.7%
[10]
  growth: 13.9%
[11]
  growth: 79.9%
[12]
  growth: 85.6%
[13]
  growth: 27.7%
[14]
  growth: 58.9%
[16]
  growth: 91.7%
[17]
  growth: 38%

## Nc1c(C(=O)Nc2ccccn2)sc2nc3c(cc12)C(O)CCC3 (centres undefined)
[1]
  growth: 14.4%
[2]
  growth: 2.23% (active)
[3]
  growth: 36.5%
[4]
  growth: 46.7%
[5]
  growth: 59.4%
[6]
  growth: 17.4%
[7]
  growth: 47.9%
[8]
  growth: -19.1% (active)
[9]
  growth: 6.09% (active)
[10]
  growth: 15%
[11]
  growth: 58.2%
[12]
  growth: -44.6% (active)
[13]
  growth: 21.8%
[14]
  growth: 13.2%
[15]
  growth: 30.5%
[16]
  growth: 70.7%
[17]
  growth: 18.3%

## CCOC(=O)c1cn2ncnc(Oc3ccc(NC(=O)NC4CC4)c(F)c3)c2c1C
[1]
  growth: 84.6%
[2]
  growth: 84.6%
[3]
  growth: 99.7%
[4]
  growth: 103%
[5]
  growth: 69.7%
[6]
  growth: 111%
[7]
  growth: 99.3%
[8]
  growth: 113%
[9]
  growth: 103%
[10]
  growth: 93.8%
[11]
  growth: 103%
[12]
  growth: 95.9%
[13]
  growth: 96.2%
[14]
  growth: 92.6%
[15]
  growth: 76.9%
[17]
  growth: 101%

## CCCCCCCC/C=C\CCCCCCCCOc1ccccc1CC(=O)NCC[N+]1(C)CCCCC1
[1]
  growth: -5.14% (active)
[2]
  growth: 19.7%
[3]
  growth: 60.5%
[4]
  growth: 66.2%
[5]
  growth: 34.1%
[6]
  growth: 85.2%
[7]
  growth: 16.5%
[8]
  growth: 41.3%
[9]
  growth: 77.2%
[18]
  growth: 99.3%
[10]
  growth: 59.9%
[12]
  growth: 41.5%
[13]
  growth: 61.1%
[14]
  growth: 80%
[16]
  growth: 57.5%
[17]
  growth: 22.5%

## C=C1C(=O)O[C@H]2[C@H]1CC/C(Cn1cc(-c3cc(C(F)(F)F)cc(C(F)(F)F)c3)nn1)=C\CC[C@@]1(C)O[C@@H]21
[1]
  growth: -48.5% (active)
[2]
  growth: -31.4% (active)
[3]
  growth: -85.7% (active)
[4]
  growth: -69.4% (active)
[5]
  growth: -95.1% (active)
[6]
  growth: -89.5% (active)
[7]
  growth: -78.6% (active)
[8]
  growth: -92.7% (active)
[9]
  growth: -30.5% (active)
[18]
  growth: -35.7% (active)
[10]
  growth: -60.6% (active)
[12]
  growth: -81.7% (active)
[13]
  growth: -35.8% (active)
[14]
  growth: -67.6% (active)
[15]
  growth: -87.2% (active)
[16]
  growth: -87.4% (active)
[17]
  growth: -77.1% (active)

## Cn1c(=O)c2c(nc(NC3=NS(=O)(=O)c4ccccc43)n2Cc2ccccc2)n(C)c1=O
[1]
  growth: 108%
[2]
  growth: 103%
[3]
  growth: 99.5%
[4]
  growth: 99.6%
[5]
  growth: 103%
[6]
  growth: 97.5%
[7]
  growth: 95.5%
[8]
  growth: 110%
[9]
  growth: 96.5%
[10]
  growth: 115%
[11]
  growth: 106%
[12]
  growth: 101%
[13]
  growth: 102%
[14]
  growth: 88.7%
[15]
  growth: 103%
[16]
  growth: 107%
[17]
  growth: 99.9%

Source: PubChem BioAssay (NCI)
